Measured values reported in publication PMC7862700, “An all-to-all approach to the identification of sequence-specific readers for epigenetic DNA modifications on cytosine”.

Molecular target: ELF1 (Homo sapiens, UniProt P32519 1-619)
Experiment: DAPPL (digital affinity profiling via proximity ligation, sequencing); 10 mM Tris-HCl pH 7.5, 50 mM NaCl, 1 mM DTT, 4% glycerol, room temperature, 30 min; GST-TFs on glutathione beads, 16-mer random dsDNA library, 0.1% formaldehyde crosslink after washing; high values mean tight binding
Conditions: protein: recombinant; tags: N-terminal GST; dsDNA, one strand shown
Procedure, shortened: (§1)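 Beads coated with glutathione captured GST-fused human transcription factors that had been expressed in yeast, and the factors were then given DNA barcodes and pooled with a tag-only sample. The pools were incubated with 200 nmole of a random double-stranded 16-mer DNA library in Tris/NaCl/DTT/glycerol buffer for 30 min at room temperature, washed, crosslinked with 0.1% formaldehyde and proximity-ligated with BsaI/T4 ligase at 37 °C for 1 h. PCR amplification and Illumina NextSeq500 sequencing came last. Binding signal is each hexamer's read frequency for a factor divided by its frequency for the tag-only sample.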

Sequence of ELF1 (P32519 whole entry): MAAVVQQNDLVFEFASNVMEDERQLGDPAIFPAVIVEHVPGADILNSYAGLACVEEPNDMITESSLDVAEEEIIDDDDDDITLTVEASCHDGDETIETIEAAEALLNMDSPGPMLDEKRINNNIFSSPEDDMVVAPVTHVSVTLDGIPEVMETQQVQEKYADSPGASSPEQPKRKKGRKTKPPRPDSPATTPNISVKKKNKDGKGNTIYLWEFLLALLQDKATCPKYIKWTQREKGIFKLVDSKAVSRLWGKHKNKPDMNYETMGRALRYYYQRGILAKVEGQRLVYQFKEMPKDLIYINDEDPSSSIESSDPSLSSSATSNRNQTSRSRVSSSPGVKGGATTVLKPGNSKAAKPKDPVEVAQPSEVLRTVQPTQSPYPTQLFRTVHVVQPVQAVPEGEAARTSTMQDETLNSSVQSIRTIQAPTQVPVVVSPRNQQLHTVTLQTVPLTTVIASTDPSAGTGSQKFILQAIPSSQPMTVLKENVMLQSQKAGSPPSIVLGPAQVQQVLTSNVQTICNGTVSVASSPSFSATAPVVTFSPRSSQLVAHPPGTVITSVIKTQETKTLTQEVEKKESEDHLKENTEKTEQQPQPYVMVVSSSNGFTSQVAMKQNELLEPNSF

In order of falling binding signal:
1. GGATAT  1.48 fold enrichment (6-mer frequency, TF over GST control)
2. GATATC  1.46 fold enrichment (6-mer frequency, TF over GST control)
3. CTGACC  1.46 fold enrichment (6-mer frequency, TF over GST control)
4. TCCGTT  1.34 fold enrichment (6-mer frequency, TF over GST control)
5. TCACAT  1.32 fold enrichment (6-mer frequency, TF over GST control)
6. ACCACT  1.31 fold enrichment (6-mer frequency, TF over GST control)
7. ACCGCC  1.29 fold enrichment (6-mer frequency, TF over GST control)
8. CCATCA  1.29 fold enrichment (6-mer frequency, TF over GST control)
9. CCTACC  1.28 fold enrichment (6-mer frequency, TF over GST control)
10. GCCTCC  1.27 fold enrichment (6-mer frequency, TF over GST control)
11. TGATGT  1.26 fold enrichment (6-mer frequency, TF over GST control)
12. CGGTTT  1.26 fold enrichment (6-mer frequency, TF over GST control)
13. CCTCGG  1.24 fold enrichment (6-mer frequency, TF over GST control)
14. CTCAGT  1.22 fold enrichment (6-mer frequency, TF over GST control)
15. ACCTTG  1.21 fold enrichment (6-mer frequency, TF over GST control)
16. AAACGG  1.21 fold enrichment (6-mer frequency, TF over GST control)
17. TCACCC  1.2 fold enrichment (6-mer frequency, TF over GST control)
18. TGCAAT  1.18 fold enrichment (6-mer frequency, TF over GST control)
19. AAGTCA  1.17 fold enrichment (6-mer frequency, TF over GST control)
20. AACGGC  1.16 fold enrichment (6-mer frequency, TF over GST control)
21. TTGTTG  1.14 fold enrichment (6-mer frequency, TF over GST control)
22. CCTGTA  1.14 fold enrichment (6-mer frequency, TF over GST control)
23. CGCTCA  1.13 fold enrichment (6-mer frequency, TF over GST control)
24. CTACGT  1.13 fold enrichment (6-mer frequency, TF over GST control)
25. TACAGG  1.13 fold enrichment (6-mer frequency, TF over GST control)
26. ATCACA  1.13 fold enrichment (6-mer frequency, TF over GST control)
27. TACGTC  1.13 fold enrichment (6-mer frequency, TF over GST control)
28. TCATGC  1.11 fold enrichment (6-mer frequency, TF over GST control)
29. ATACGT  1.11 fold enrichment (6-mer frequency, TF over GST control)
30. AAAGGG  1.09 fold enrichment (6-mer frequency, TF over GST control)
31. GGCTTA  1.08 fold enrichment (6-mer frequency, TF over GST control)
32. TGCTGA  1.07 fold enrichment (6-mer frequency, TF over GST control)
33. TACCCA  1.07 fold enrichment (6-mer frequency, TF over GST control)
34. TGCATA  1.06 fold enrichment (6-mer frequency, TF over GST control)
35. GGTCTA  1.05 fold enrichment (6-mer frequency, TF over GST control)
36. TCAATG  1.04 fold enrichment (6-mer frequency, TF over GST control)
37. TGTATA  1.04 fold enrichment (6-mer frequency, TF over GST control)
38. TACCGC  1.02 fold enrichment (6-mer frequency, TF over GST control)
39. CCTAGA  1.02 fold enrichment (6-mer frequency, TF over GST control)

Molecular target: T1, EHF (Homo sapiens, UniProt Q9NZC4 1-300)
T1 sequence: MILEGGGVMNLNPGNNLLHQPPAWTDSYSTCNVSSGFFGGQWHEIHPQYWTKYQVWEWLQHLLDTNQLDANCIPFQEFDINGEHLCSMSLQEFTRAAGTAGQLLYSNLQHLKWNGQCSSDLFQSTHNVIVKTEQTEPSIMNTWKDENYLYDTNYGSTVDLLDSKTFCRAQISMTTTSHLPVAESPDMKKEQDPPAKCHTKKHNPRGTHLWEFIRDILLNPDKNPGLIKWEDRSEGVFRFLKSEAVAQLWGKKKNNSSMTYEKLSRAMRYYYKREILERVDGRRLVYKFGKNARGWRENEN
Experiment: as above
Conditions: protein: recombinant; tags: N-terminal GST; dsDNA, one strand shown
Procedure, shortened: as §1

In order of rising binding signal:
1. GGCATT  1.01 fold enrichment (6-mer frequency, TF over GST control)
2. TCAATG  1.04 fold enrichment (6-mer frequency, TF over GST control)
3. TCACCC  1.06 fold enrichment (6-mer frequency, TF over GST control)
4. CTCAGT  1.06 fold enrichment (6-mer frequency, TF over GST control)
5. TACCGC  1.11 fold enrichment (6-mer frequency, TF over GST control)
6. TTGTTG  1.12 fold enrichment (6-mer frequency, TF over GST control)
7. TGATGT  1.14 fold enrichment (6-mer frequency, TF over GST control)
8. AAGTCA  1.15 fold enrichment (6-mer frequency, TF over GST control)
9. TCATGC  1.15 fold enrichment (6-mer frequency, TF over GST control)
10. TGCATA  1.16 fold enrichment (6-mer frequency, TF over GST control)
11. CGCTCA  1.18 fold enrichment (6-mer frequency, TF over GST control)
12. CTACGT  1.25 fold enrichment (6-mer frequency, TF over GST control)
13. ACCACT  1.25 fold enrichment (6-mer frequency, TF over GST control)
14. AACGGC  1.25 fold enrichment (6-mer frequency, TF over GST control)
15. CGGTTT  1.27 fold enrichment (6-mer frequency, TF over GST control)
16. TCACAT  1.27 fold enrichment (6-mer frequency, TF over GST control)
17. ACCTTG  1.3 fold enrichment (6-mer frequency, TF over GST control)
18. CCTCGG  1.33 fold enrichment (6-mer frequency, TF over GST control)
19. TCCGTT  1.4 fold enrichment (6-mer frequency, TF over GST control)
